The source of these data is PubChem BioAssay AID1347171 (National Center for Advancing Translational Sciences (NCATS), 2019).

Inconclusive results are not listed. Calls of active or inactive are those of the source. Calls follow the shape of the dose curve; as a rule, active = well fitted inhibition curve with a large enough effect; inconclusive = small, poorly fitted or top-dose-only effect; inactive = no such curve, though single readings can be large or run the other way.

This assay is described as follows: Orthogonal mCherry assay for qRT-PCR qHTS of selected Zika virus inhibitors. The note with it: Vero cells, ZIKV-mCherry infection imaging, 48-72 h; series mostly up to 32.6 µM; activity change, negative = inhibition: at the top concentration. An excerpt:
Description: Assay Submitters (PI): Avindra Nath, Ph.D., National Institute of Neurological Disorders and Stroke (NINDS), Bethesda, MD Radhakrishnan Padmanabhan, Ph.D., Georgetown University (GU), Washington D.C. Zika Virus causes congenital defects, including microcephaly and is associated with Guillain-Barre syndrome, eningoencephalitis and myelitis in infected adult. […] Using a target-based approach, we hope to establish a screening paradigm to uncover novel, cell-active NS2B-NS3 protease (Zika Virus) specific inhibitors from NCATS' collection of small molecules using qHTS. […] Four assay panel was created to identify potential Zika Virus inhibitors. Namely, (1) GU unlinked NS2B-NS3 AMC tagged protease qHTS, (2) GU unlinked NS2B-NS3 Rhodamine tagged protease qHTS, (3) NINDS linked NS2B-NS3 AMC tagged protease qHTS, (4) NINDS linked NS2B-NS3 Rhodamine tagged protease qHTS. Inhibitors of the Zika virus primary screens are confirmed using qRT-PCR secondary assays, mCherry orthogonal assay, and Vero cells viability counterscreen. Early Translation Branch (ETB) National Center for Advancing Translational Sciences (NCATS), Rockville, MD National Institute of Health (NIH), Bethesda, Maryland
384 well ZIKV-mCherry Assay: We have developed a new orthogonal imaging assay in 384-well plate format, which uses recombinant virus ZIKV-mCherry in Vero cells. Briefly, 30 microL of Vero cells derived from a green monkey cell line, were dispensed by Multidrop Dispenser into a clear solid bottom black 384 well plate (ultracarrier, Perkin Elmer LifeSciences) at a concentration of 5,000 cells per well. […] The TIFFs were quantitated using the canned Multi Target Analysis protocol (GE Investigator Workstation software v3.7.2). […] A recombinant Zika viral infection was monitored in the Cy5 channel (cells) using a 2 microm collar dilation from the nuclear bitmap. mCherry objects with an average nuclear RFU intensity above 450 (3 stdev above mean negative control wells) were considered "mcherry positive" and data was analyzed by percent infection rate.
Regarding `CC(=O)c1c(O)c(C)c(O)c(Cc2c(O)c3c(c(C(=O)/C=C/c4ccccc4)c2O)OC(C)(C)C=C3)c1O`, the Potency is 11.2 µM (active). As to `O=C1OC(c2ccc(O)c(S(=O)(=O)O)c2)(c2ccc(O)c(S(=O)(=O)O)c2)c2c(Br)c(Br)c(Br)c(Br)c21`, the “activity change, negative = inhibition” value was -37.8% (inactive). Take `CC(C)=CCC[C@]1(C)C=Cc2c(O)c3c(c(CC=C(C)C)c2O1)O[C@]12C(=C[C@@H]4CC1C(C)(C)O[C@@]2(C/C=C(/C)C(=O)O)C4=O)C3=O`: the Potency is 3.55 µM (active).
